Values without a mark were called inactive. The source made the active and inactive calls. Calls come from the whole dose curve; as a rule, active = well fitted curve in the direction sought with a large enough effect in the repeat runs; inconclusive = weak or mixed curves; inactive = flat fitted curve, though single readings scatter.
% is set by controls: 0 for no effect and ±100 for the full control effect.

A short description of this test: qHTS assay to test for compound auto fluorescence at 460 nm (blue) in HEK293 cells (AID 720678). The note with it: blue autofluorescence 405/460 nm; series mostly up to 91.3 µM; fluorescence, % of triamterene: at the top concentration. The source says: National Center for Advancing Translational Sciences [NCATS]
NIH Chemical Genomics Center [NCGC]
U.S. Environmental Protection Agency [EPA]
National Institutes of Environmental Health Sciences [NIEHS]
National Toxicology Program [NTP]
U.S. Food and Drug Administration [FDA]
Compound auto fluorescence often interferes with screening of the compound library against various biological targets and signaling pathways. Some of these compounds may have fluorophoric properties. Such properties may interfere with the assay outputs resulting in false positives and/or negatives. To decrease such complications and ensure the compound activities are relevant in terms of biological response, the Tox21 10K compound library was screened for auto fluorescence.
From the fluorophores used as reporter signals in our screening assays, the auto fluorescence equivalencies of compounds against three fluorophores have been evaluated: Triamterene, Fluorescein and Rose Bengal sodium for blue, green and red fluorescence, respectively. The fluorescence intensities were measured using Excitation/Emission wavelengths at 405/460nm, 485/535nm and 540/590nm for blue, green and red labels, respectively. This assay includes the blue fluorescence data.
Tox21 Assay Protocol Summary:
2,000 HEK293 cells in 5 uL of culture medium containing 10% dialyzed FBS per well were dispensed into black wall/clear bottom 1536-well plates using a Multidrop Combi Dispenser (Thermo Scientific). The assay plates were incubated for 4-5 hr at 37C to allow cell attachment to the well bottom, followed by the transfer of 23 nL compound or DMSO vehicle by a pintool work station (Kalypsys, San Diego, CA). After the assay plates were incubated overnight at 37C and 5% CO2, fluorescence intensities in the assay plates were measured by an Envision (PerkinElmer, Shelton, CT) plate reader using three labels for measuring blue, green and red fluorescence at […] 460, 535 and 590nm respectively.
In general terms: qHTS replaces the single test concentration by a dilution series.
Regarding `COC(=O)CCC(=O)OC`, the outcome was inactive.
`CC(CCC(=O)O)(c1ccc(O)cc1)c1ccc(O)cc1`: the outcome was inactive.
The same measure, in the same setting: the result for `C[Si](C)(C)O[Si](C)(C)C` reads “inactive”; that for `CCC(C)CO` (stereo not given), “inactive”.
`Nc1ccccc1N`: the outcome was inactive.
On the same count and under the same terms, with `c1ccc(Nc2ccccc2)cc1` the entry was “inactive”.
Same read-out and setting: the result for `COC(C)COC(C)COC(C)CO` (stereo not given) reads “inactive”; that for `O=[N+]([O-])c1ccc2c(c1)Cc1ccccc1-2`, “inactive”.
Take `Nc1ncn([C@@H]2O[C@H](CO)[C@@H](O)[C@H]2O)c(=O)n1`: the outcome was inactive.
Same read-out and setting: the result for `O=c1oc(=O)c2cc3c(=O)oc(=O)c3cc12` reads “inactive”; that for `CC(C)=CCCC(C)CCO` (stereo not given), “inactive”.
`CC(=O)Oc1ccccc1C(=O)Nc1ncc([N+](=O)[O-])s1`: the compound was called inactive.
On the same count and under the same terms, the result for `c1ccc2cc(Nc3ccc(Nc4ccc5ccccc5c4)cc3)ccc2c1` reads “inactive”.
On the same count and under the same terms, the result for `CCCCc1oc2ccccc2c1C(=O)c1cc(I)c(OCCN(CC)CC)c(I)c1` reads “inactive”; that for `C=CC(C)(CCC=C(C)C)OC(C)=O` (stereo not given), “inactive”; that for `O=CCc1ccccc1`, “inactive”.
On the same count and under the same terms, with `O=C(/C=C/c1ccccc1)OCc1ccccc1` the entry was “inactive”.
As to `CN(C)CCC=C1c2ccccc2CCc2ccccc21`, the result was inactive.
Regarding `Cc1ccc(C)c(O)c1C`, the compound was called inactive.
On the same count and under the same terms, the result for `C[C@]12CC[C@H]3[C@@H](CCC4=CC(=O)CC[C@@]43C)[C@@H]1CC[C@@H]2C(=O)CO` reads “inactive”; that for `O=C(c1ccc(OCCN2CCCCC2)cc1)c1c(-c2ccc(O)cc2)sc2cc(O)ccc12`, “inactive”; that for `Cc1cccc([N+](=O)[O-])c1C`, “inactive”.
Still for that read-out and setting: with `Cc1[nH]c(=O)c(C#N)cc1-c1ccncc1` the entry was “inactive”.
In the case of `Cc1cc2nc3c(=O)[nH]c(=O)nc-3n(C[C@H](O)[C@H](O)[C@H](O)CO)c2cc1C`, the “fluorescence, % of triamterene” value was 5.32%.
`CC(C)Oc1ccc2c(=O)c(-c3ccccc3)coc2c1`: the compound was called inactive.
For `C/C=C/C(=O)O`, the compound was classed as inactive.
Still for that read-out and setting: the result for `CCCCCCCCCCCO` reads “inactive”; that for `OC(CCl)CCl`, “inactive”; that for `c1cc(-c2ccncc2)ccn1`, “inactive”.
Same read-out and setting: the result for `CCCCNS(=O)(=O)c1ccccc1` reads “inactive”; that for `O=C=Nc1ccc(Cc2ccc(N=C=O)cc2)cc1`, “inactive”; that for `Oc1ccc(O)cc1`, “inactive”.
On the same count and under the same terms, the result for `CCC(C)(O)CCCC(C)C` (stereo not given) reads “inactive”.
For `CC(C)OC=O`, the call was inactive.
Same read-out and setting: with `OC[C@H]1O[C@@H]2O[C@H]3[C@H](O)[C@@H](O)[C@@H](O[C@H]4[C@H](O)[C@@H](O)[C@@H](O[C@H]5[C@H](O)[C@@H](O)[C@@H](O[C@H]6[C@H](O)[C@@H](O)[C@@H](O[C@H]7[C@H](O)[C@@H](O)[C@@H](O[C@H]8[C@H](O)[C@@H](O)[C@@H](O[C@H]1[C@H](O)[C@H]2O)O[C@@H]8CO)O[C@@H]7CO)O[C@@H]6CO)O[C@@H]5CO)O[C@@H]4CO)O[C@@H]3CO` the entry was “inactive”; with `COc1cc([C@@H]2c3cc4c(cc3[C@H](O)[C@H]3COC(=O)[C@H]23)OCO4)cc(OC)c1OC`, “inactive”; with `C=C(C)C1CC=C(C)CC1` (stereo not given), “inactive”.
Same read-out and setting: the result for `Cc1c(C(N)=O)cc([N+](=O)[O-])cc1[N+](=O)[O-]` reads “inactive”.
Same read-out and setting: the result for `OC1CCCCCCCCCCC1` reads “inactive”.
`CC(=O)O[C@]1(C(C)=O)CC[C@H]2[C@@H]3C=C(Cl)C4=CC(=O)[C@@H]5C[C@@H]5[C@]4(C)[C@H]3CC[C@@]21C`: the compound was classed as inactive.

These data come from PubChem BioAssay (Tox21).
